The list shows a part of the results. How many sequences the whole screen found active is unknown.

This experiment addresses furin, P09958. As to the kind of experiment: furin cleavage Z-score vs untreated control; higher = more cleavage, active = 3.5 or more, inactive = 1 or less, 8 variable residues between constant flanks. In short, it runs like this:
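Reactions of 0.01 ml ran for 7.5, 15 or 30 min in 50 mM HEPES pH 7.5 with CaCl2 and NaCl, at 1:10 enzyme:substrate. In them, purified furin acted on bead-held 8-mer peptides fused to a cDNA oligonucleotide. The cleavage Z-score was obtained by lowess-adjusting log sequencing counts of released DNA against furin-free reactions and scaling by median absolute deviation.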

Sequence of furin, P09958 (P09958 whole entry, the tested form may be a part): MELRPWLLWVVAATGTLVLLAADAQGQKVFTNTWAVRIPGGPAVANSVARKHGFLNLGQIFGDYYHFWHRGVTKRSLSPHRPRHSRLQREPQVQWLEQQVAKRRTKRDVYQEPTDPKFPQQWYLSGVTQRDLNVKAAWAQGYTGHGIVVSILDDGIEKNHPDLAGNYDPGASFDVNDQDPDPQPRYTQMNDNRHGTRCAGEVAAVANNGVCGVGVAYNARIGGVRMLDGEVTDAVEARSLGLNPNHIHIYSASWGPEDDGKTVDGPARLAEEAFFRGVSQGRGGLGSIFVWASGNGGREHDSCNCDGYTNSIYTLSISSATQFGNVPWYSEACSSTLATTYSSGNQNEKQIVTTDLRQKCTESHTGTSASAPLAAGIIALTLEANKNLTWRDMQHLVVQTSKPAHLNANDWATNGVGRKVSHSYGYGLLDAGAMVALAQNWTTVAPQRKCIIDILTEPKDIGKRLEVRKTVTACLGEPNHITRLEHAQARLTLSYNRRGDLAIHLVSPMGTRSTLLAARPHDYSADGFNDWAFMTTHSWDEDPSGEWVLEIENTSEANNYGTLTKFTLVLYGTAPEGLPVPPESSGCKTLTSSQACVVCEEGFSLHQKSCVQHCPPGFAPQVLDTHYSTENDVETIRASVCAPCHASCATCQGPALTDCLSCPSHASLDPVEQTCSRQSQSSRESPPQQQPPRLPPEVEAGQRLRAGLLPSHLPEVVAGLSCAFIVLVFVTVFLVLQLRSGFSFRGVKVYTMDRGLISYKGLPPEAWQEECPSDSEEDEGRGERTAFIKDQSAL

For the sequence CALLGCIITSAGNASASA [HC680], the “furin cleavage Z-score” value was -0.345 (inactive) (7.5 min), -1.06 (inactive) (15 min) and -1.24 (inactive) (30 min).
In the case of CANREVPCHRAGNASASA [HC2441], the “furin cleavage Z-score” value is, setting by setting: (7.5 min) 1.82; (15 min) -0.276 (inactive); (30 min) 0.432 (inactive).
For CAEVVTSTNVAGNASASA [HC2241], in that order: 0.759 (inactive), 0.285 (inactive) and 0.157 (inactive).
For CAITGHVKNGAGNASASA [HC1178], in that order: -0.0306 (inactive), -2.29 (inactive) and -0.221 (inactive).
For the sequence CAGIQYLAGLAGNASASA [HC1046], the “furin cleavage Z-score” value (7.5 min) was 0.778 (inactive), the “furin cleavage Z-score” value (15 min) is 0.268 (inactive) and the “furin cleavage Z-score” value (30 min) was 0.333 (inactive).
For CARKKKVWDYAGNASASA [FS-2424], in that order: 0.95 (inactive), -1.66 (inactive) and -0.314 (inactive).
For CARKTRSTHTAGNASASA [FS-3226], in that order: 10.5 (active), 11.5 (active) and 7.23 (active).
For CARFFRYLHTAGNASASA [FS-2920], in that order: -0.737 (inactive), -1.73 (inactive) and 0.025 (inactive).
Take CARFDRIAHTAGNASASA [FS-2552]: the “furin cleavage Z-score” value (7.5 min) was 0.362 (inactive), the “furin cleavage Z-score” value (15 min) is -0.331 (inactive) and the “furin cleavage Z-score” value (30 min) was 0.407 (inactive).
For CARRKKEVRKAGNASASA [FS-2449], in that order: -0.452 (inactive), -0.724 (inactive) and 1.33.
For CARKTRARRAAGNASASA [FS-489], in that order: 11.1 (active), 11.3 (active) and 9.01 (active).
For CARRHEKKRKAGNASASA [FS-1653], in that order: -1.27 (inactive), -0.15 (inactive) and -1.21 (inactive).
For the sequence CARRHRATRKAGNASASA [FS-1266], the “furin cleavage Z-score” value is 7.21 (active) (7.5 min), 8.97 (active) (15 min) and 6.15 (active) (30 min).
For CARRHRARRAAGNASASA [FS-1265], in that order: 12.1 (active), 11 (active) and 9.18 (active).
For CAFCALARKMAGNASASA [HC621], in that order: 0.374 (inactive), 0.367 (inactive) and 0.832 (inactive).
For CAQDVVCCSMAGNASASA [HC2122], in that order: -0.38 (inactive), -0.828 (inactive) and -1.79 (inactive).
As to CALLFNILGGAGNASASA [HC1064], the “furin cleavage Z-score” value (7.5 min) was -0.771 (inactive), the “furin cleavage Z-score” value (15 min) is -1.63 (inactive) and the “furin cleavage Z-score” value (30 min) is -1.52 (inactive).
For CATAHRIKRAAGNASASA [FS-383], in that order: 9.97 (active), 8.71 (active) and 6.96 (active).
For CAERKRIKRAAGNASASA [FS-650], in that order: 9.45 (active), 8.85 (active) and 7.6 (active).
For CAERKRECQLAGNASASA [FS-1670], in that order: 0.036 (inactive), 1.4 and -0.462 (inactive).
In the case of CARPRRFMDLAGNASASA [FS-3163], the “furin cleavage Z-score” value was 0.819 (inactive) (7.5 min), 0.127 (inactive) (15 min) and 1.71 (30 min).
For CARSGRGPFGAGNASASA [FS-1925], in that order: -0.792 (inactive), -2.29 (inactive) and -0.384 (inactive).
For CARSGRAKRFAGNASASA [FS-1271], in that order: 10.1 (active), 10.5 (active) and 11.1 (active).
For CAHERRMKRFAGNASASA [FS-791], in that order: 10 (active), 11.5 (active) and 9.74 (active).
As for CARPRRAKRFAGNASASA [FS-1069], the “furin cleavage Z-score” value is, setting by setting: (7.5 min) 9.54 (active); (15 min) 11 (active); (30 min) 9.13 (active).
CARSGRHVVFAGNASASA [FS-3079]: the “furin cleavage Z-score” value is, setting by setting: (7.5 min) -0.951 (inactive); (15 min) 0.442 (inactive); (30 min) 1.42.
For CARPARLHRFAGNASASA [FS-1065], in that order: -0.918 (inactive), 0.964 (inactive) and 0.792 (inactive).
For CADLGRAKRFAGNASASA [FS-225], in that order: 6.94 (active), 8.17 (active) and 9.16 (active).
As to CAKFPGGGQIAGNASASA [HC172], the “furin cleavage Z-score” value (7.5 min) is -2.08 (inactive), the “furin cleavage Z-score” value (15 min) is 0.112 (inactive) and the “furin cleavage Z-score” value (30 min) was -2.19 (inactive).
For CAELTTPCSGAGNASASA [HC1965], in that order: -0.879 (inactive), -0.537 (inactive) and -1 (inactive).
For CAENLETTMRAGNASASA [HC760], in that order: 0.652 (inactive), 0.35 (inactive) and 0.0456 (inactive).
Regarding CADPERRKRFAGNASASA [FS-985], the “furin cleavage Z-score” value was 4.94 (active) (7.5 min), 7 (active) (15 min) and 7.37 (active) (30 min).
For CATHFFSVLIAGNASASA [HC1584], in that order: -0.934 (inactive), -0.739 (inactive) and -0.913 (inactive).
For CAVVCCSMSNAGNASASA [HC2101], in that order: 0.58 (inactive), 0.0609 (inactive) and 0.764 (inactive).
For CARLRRSSSPAGNASASA [FS-2353], in that order: 9.29 (active), 8.89 (active) and 6.99 (active).
Consider CARLARGSPPAGNASASA [HC1255], for which the “furin cleavage Z-score” value runs as follows: (7.5 min) 0.846 (inactive); (15 min) 0.514 (inactive); (30 min) 0.935 (inactive).
In the case of CARPARVALPAGNASASA [FS-2053], the “furin cleavage Z-score” value was -1.54 (inactive) (7.5 min), -0.594 (inactive) (15 min) and 1.32 (30 min).
For CARLARALSPAGNASASA [FS-1735], in that order: 5.51 (active), 6.45 (active) and 6.16 (active).
Turning to CAWAGWLLSPAGNASASA [HC207], the “furin cleavage Z-score” value reads like this: (7.5 min) -0.479 (inactive); (15 min) 0.659 (inactive); (30 min) 1.76.
For the sequence CARPARALHPAGNASASA [FS-2734], the “furin cleavage Z-score” value runs as follows: (7.5 min) 1.19; (15 min) 3.17; (30 min) 4.44 (active).
As to CARLARSFDCAGNASASA [FS-2568], the “furin cleavage Z-score” value was 1.56 (7.5 min), 2.61 (15 min) and 3.82 (active) (30 min).
For CARPARGAGPAGNASASA [FS-3015], in that order: 0.195 (inactive), -1.12 (inactive) and -0.256 (inactive).
For CATDATSILGAGNASASA [HC821], in that order: 0.234 (inactive), -0.686 (inactive) and -0.354 (inactive).
For CARHKKSKFTAGNASASA [FS-3253], in that order: -0.584 (inactive), -0.415 (inactive) and -1.12 (inactive).

These data come from the supplement of paper PMC3545927.
